This is part of a sample that, as a whole, favours compounds with a hit. Of some 83,000 tested, about 20% had one in any assay.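 How to read the values: 0–100, growth inhibition (40 = 60% inhibited); 0, no net growth; -100 to 0, cell death (-40 = 40% of starting cells died; -100 = all dead).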 A number with no mark means an inactive call. Activity calls are given as the source filed them. The calls were made as follows: active = growth percent below 10; inactive = the rest.
How the values were obtained:
Assay in all cases: NCI-60 one-dose screen, 48 h (100 = growth as untreated, 0 = no growth, -100 = all killed)
Details in all cases: 10 µM unless noted
[1] = system: SR leukemia
[2] = system: RPMI-8226 leukemia
[3] = system: OVCAR-8 ovarian
[4] = system: OVCAR-5 ovarian
[5] = system: OVCAR-4 ovarian
[6] = system: SK-OV-3 ovarian
[7] = system: IGROV1 ovarian
[8] = system: OVCAR-3 ovarian
[9] = system: HS 578T breast
[10] = system: NCI/ADR-RES ovarian

Question: With C[C@@H]1O[C@@H](O[C@@H]2C[C@H](c3ccc4c(c3O)C(=O)C3=C(C4=O)[C@@]4(O)C(=O)C[C@](C)(O)C[C@@]4(O)C=C3)O[C@H](C)[C@H]2O)CC[C@@H]1O[C@H]1C[C@@H](O)[C@H](O)[C@@H](C)O1 as the compound, how does the growth [1] read?
Answer: The growth was 89.6%.

Question: And the growth [2]?
Answer: Its growth is 95.3%.

Question: And the growth [3]?
Answer: Its growth is 98.2%.

Question: And the growth [4]?
Answer: The growth was 110%.

Question: What about the growth [5] of the same compound?
Answer: The growth was 87.1%.

Question: What about the growth [6] of the same compound?
Answer: The growth was 111%.

Question: What about the growth [7] of the same compound?
Answer: Its growth is 96.4%.

Question: What about the growth [8] of the same compound?
Answer: The growth was 98.1%.

Question: And the growth [9]?
Answer: The growth was 105%.

Question: What about the growth [10] of the same compound?
Answer: The growth was 97%.

Question: With NC1=Nc2cc(OCCCCN3Cc4ccccc4C3)c(OCC3CC3)cc2C12CCCC2 as the compound, how does the growth [1] read?
Answer: Its growth is 11.3%.

Question: What about the growth [2] of the same compound?
Answer: The growth was 5.52% (active).

Question: What about the growth [3] of the same compound?
Answer: Its growth is 45.1%.

Question: What about the growth [4] of the same compound?
Answer: The growth was 65.3%.

Question: And the growth [5]?
Answer: Its growth is 39.6%.

Question: And the growth [6]?
Answer: The growth was 93.4%.

Question: What about the growth [7] of the same compound?
Answer: Its growth is 50%.

Question: And the growth [8]?
Answer: Its growth is 52.5%.

Question: What about the growth [9] of the same compound?
Answer: Its growth is 53.3%.

Question: What about the growth [10] of the same compound?
Answer: The growth was 73.2%.

Question: For CCNc1ccc(-c2nc3ccccc3n3cccc23)cc1, which growth [1] is on record?
Answer: Its growth is 76.4%.

Question: What about the growth [2] of the same compound?
Answer: Its growth is 85.2%.

Question: And the growth [3]?
Answer: The growth was 80.9%.

Question: And the growth [4]?
Answer: Its growth is 71%.

Question: And the growth [5]?
Answer: The growth was 72.7%.

Question: And the growth [6]?
Answer: Its growth is 72.4%.

Question: And the growth [7]?
Answer: Its growth is 64%.

Question: What about the growth [8] of the same compound?
Answer: The growth was 78.7%.

Question: What about the growth [9] of the same compound?
Answer: The growth was 78.6%.

Question: What about the growth [10] of the same compound?
Answer: The growth was 80.6%.

Question: Which growth [1] does the source give for O=C(Cc1ccc(/C=C/C(=O)c2ncc[nH]2)cc1)Nc1cc(C(F)(F)F)cc(C(F)(F)F)c1 here?
Answer: The growth was 41.1%.

Question: What about the growth [2] of the same compound?
Answer: The growth was -18% (active).

Question: What about the growth [3] of the same compound?
Answer: Its growth is 87.1%.

Question: And the growth [4]?
Answer: The growth was 103%.

Question: And the growth [5]?
Answer: Its growth is 100%.

Question: What about the growth [6] of the same compound?
Answer: Its growth is 105%.

Question: What about the growth [7] of the same compound?
Answer: Its growth is 84.4%.

Question: What about the growth [8] of the same compound?
Answer: The growth was 59.3%.

Question: And the growth [9]?
Answer: The growth was 87.6%.

Question: What about the growth [10] of the same compound?
Answer: Its growth is 102%.

Question: Which results are given for CS(=O)(=O)c1nnc(-c2ccccc2)s1?
Answer: growth [1]: 40.3%; growth [2]: 99.5%; growth [3]: 97.4%; growth [4]: 99.3%; growth [5]: 99.5%; growth [6]: 98.8%; growth [7]: 103%; growth [8]: 99.3%; growth [9]: 108%; growth [10]: 104%

Question: How did the growth [1] turn out when O=C(O)[C@@H](Cc1ccc2ccccc2c1)NC(=O)n1c2ccccc2c2ccccc21 was run?
Answer: Its growth is 25.7%.

Question: And the growth [2]?
Answer: The growth was 9.9% (active).

Question: And the growth [3]?
Answer: Its growth is 21.2%.

Question: What about the growth [4] of the same compound?
Answer: The growth was 37.6%.

Question: And the growth [5]?
Answer: The growth was 43.9%.

Question: And the growth [6]?
Answer: Its growth is 39.7%.

Question: And the growth [7]?
Answer: Its growth is 29.6%.

Question: What about the growth [8] of the same compound?
Answer: The growth was 6% (active).

Question: What about the growth [9] of the same compound?
Answer: Its growth is 17.4%.

Question: And the growth [10]?
Answer: Its growth is 7.01% (active).

Question: How did the growth [1] turn out when CN1CCN(C(=O)C(C)(C)c2ccc(C(=O)Nc3cn4cc(-c5ccncc5)ccc4n3)cc2)CC1 was run?
Answer: Its growth is 11.8%.

Question: What about the growth [2] of the same compound?
Answer: Its growth is 10.7%.

Question: And the growth [3]?
Answer: Its growth is 14.6%.

Question: And the growth [4]?
Answer: The growth was 18.3%.

Question: And the growth [5]?
Answer: The growth was 2.83% (active).

Question: And the growth [6]?
Answer: The growth was 9.33% (active).

Question: And the growth [7]?
Answer: The growth was 6.72% (active).

Question: And the growth [8]?
Answer: The growth was -37.4% (active).

Question: What about the growth [9] of the same compound?
Answer: The growth was -6.52% (active).

Question: And the growth [10]?
Answer: Its growth is 21.1%.

Question: How did the growth [1] turn out when COc1ccc(-c2nc3c(N)c(CO)cnc3s2)cc1 was run?
Answer: The growth was 93.5%.

Question: And the growth [2]?
Answer: The growth was 92.9%.

Question: And the growth [3]?
Answer: Its growth is 103%.

Question: And the growth [4]?
Answer: Its growth is 80.4%.

Question: And the growth [5]?
Answer: Its growth is 101%.

Question: What about the growth [6] of the same compound?
Answer: Its growth is 99.9%.

Question: What about the growth [7] of the same compound?
Answer: The growth was 84.7%.

Question: What about the growth [8] of the same compound?
Answer: Its growth is 89.4%.

Question: And the growth [9]?
Answer: The growth was 92.8%.

Question: What about the growth [10] of the same compound?
Answer: Its growth is 86.7%.

Question: Which results are given for CNC(=O)c1cc(Oc2cccc3nc(NC(=O)Nc4cc(C(F)(F)F)ccc4Cl)ccc23)ccn1?
Answer: growth [1]: 48.2%; growth [2]: 78.8%; growth [3]: 78%; growth [4]: 98.7%; growth [5]: -10.5% (active); growth [6]: 115%; growth [7]: 108%; growth [8]: 95.4%; growth [9]: 76.4%; growth [10]: 93.8%

Question: With COc1ccc(/C=C(/c2ccccc2)[N+](=O)[O-])c(OC)c1 as the compound, how does the growth [1] read?
Answer: The growth was 6.7% (active).

Question: What about the growth [2] of the same compound?
Answer: Its growth is 1.5% (active).

Question: And the growth [3]?
Answer: Its growth is 15.8%.

Question: And the growth [4]?
Answer: The growth was -9.82% (active).

Question: And the growth [5]?
Answer: Its growth is 14.4%.

Question: And the growth [6]?
Answer: The growth was 42.7%.

Question: What about the growth [7] of the same compound?
Answer: The growth was -35.9% (active).

Question: What about the growth [8] of the same compound?
Answer: The growth was -80.6% (active).

Question: And the growth [9]?
Answer: Its growth is 46.1%.

Question: And the growth [10]?
Answer: The growth was -4.93% (active).

Question: With COc1ccc(CCN(CC(=O)N(CC(N)=O)C2CCC[C@@H]2OCc2ccccc2)C(=O)CN(C(=O)CN(CCc2ccc(Cl)cc2)C(=O)CN(C(=O)CN(C)Cc2ccccc2F)[C@H](C)C2CCCCC2)[C@H](C)C2CCCCC2)cc1OC (stereo not given in full) as the compound, how does the growth [1] read?
Answer: Its growth is -37.1% (active).

Question: What about the growth [2] of the same compound?
Answer: Its growth is -0.194% (active).

Question: And the growth [3]?
Answer: Its growth is 32.2%.

Question: What about the growth [4] of the same compound?
Answer: The growth was 49.2%.

Question: And the growth [5]?
Answer: The growth was 48.9%.

Question: What about the growth [6] of the same compound?
Answer: The growth was 38.4%.

Question: What about the growth [7] of the same compound?
Answer: The growth was 43.4%.

Question: What about the growth [8] of the same compound?
Answer: Its growth is 32.5%.

Question: What about the growth [9] of the same compound?
Answer: The growth was 64.3%.

Question: What about the growth [10] of the same compound?
Answer: The growth was 79.2%.

Question: C#CCOc1cccc(-c2ncnc3cc(NC(=O)C=C)ccc23)c1 was tested. Which growth [1] did it give?
Answer: The growth was 5.05% (active).

Question: And the growth [2]?
Answer: The growth was 21.1%.

Question: And the growth [3]?
Answer: Its growth is 38.3%.

Question: And the growth [4]?
Answer: Its growth is 38.5%.

Question: And the growth [5]?
Answer: Its growth is 70.9%.

Question: What about the growth [6] of the same compound?
Answer: Its growth is 79.9%.

Question: And the growth [7]?
Answer: Its growth is 33.5%.

Question: And the growth [8]?
Answer: The growth was 28.6%.

Question: And the growth [9]?
Answer: The growth was 24.6%.

Question: What about the growth [10] of the same compound?
Answer: Its growth is 53.5%.

Question: For Oc1c(CN2CCC(N3CCCCC3)CC2)cc(Cc2cc(CN3CCC(N4CCCCC4)CC3)c(O)c3ncccc23)c2cccnc12, which growth [1] is on record?
Answer: The growth was 12.1%.

Question: What about the growth [2] of the same compound?
Answer: Its growth is 25.4%.

Question: What about the growth [3] of the same compound?
Answer: Its growth is 30.1%.

Question: And the growth [4]?
Answer: The growth was 42.1%.

Question: What about the growth [5] of the same compound?
Answer: Its growth is 20.7%.

Question: And the growth [6]?
Answer: Its growth is 20.5%.

Question: What about the growth [7] of the same compound?
Answer: Its growth is 22.9%.

Question: What about the growth [8] of the same compound?
Answer: The growth was 11.1%.

Question: What about the growth [9] of the same compound?
Answer: The growth was 52.8%.

Question: And the growth [10]?
Answer: Its growth is 48.4%.

Question: How did the growth [1] turn out when COC(=O)N1CC(Oc2ccccn2)C2CC1c1ccccc1O2 (stereo not given) was run?
Answer: Its growth is 94.8%.

Question: And the growth [2]?
Answer: The growth was 85.6%.

Question: And the growth [3]?
Answer: The growth was 98.7%.

Question: What about the growth [4] of the same compound?
Answer: Its growth is 107%.

Question: And the growth [5]?
Answer: Its growth is 103%.

Question: And the growth [6]?
Answer: The growth was 103%.

Question: And the growth [7]?
Answer: The growth was 120%.

Question: And the growth [8]?
Answer: The growth was 110%.

Question: And the growth [9]?
Answer: The growth was 86%.

Question: What about the growth [10] of the same compound?
Answer: Its growth is 98.5%.

Source: PubChem BioAssay (NCI)
